This passage reports INHIBITION results from ChEMBL document CHEMBL4513216, “Probing the Open Global Health Chemical Diversity Library for Multistage-Active Starting Points for Next-Generation Antimalarials” (ACS Infect Dis, 2020).

SMILES strings stand for the structures. The campaign covered roughly 69,000 compounds. About 8,600 (12%) showed an effect of 50% or more. Only a selection was taken, and strong results are over-represented in it overall.

This assay deals with Plasmodium berghei. In words: Screen against P. berghei liver stage (PbLuc), transformed with Luciferase, at 10uM. It is filed as functional, HepG2. Particulars: tested at 10 uM.
Take `CCc1nnc(CNC2CCc3nc(C(C)C)nn3C2)o1` (stereo not drawn): the INHIBITION is listed as -19.4%. Take `Cc1nc(-c2ccc(S(=O)(=O)N3CCSCC3)cc2)co1`: the INHIBITION amounted to 49.4%. As to `COCCCNC(=O)CN(C)C(=O)c1ccc(OC)cc1O`, the INHIBITION was determined as 7.925%. The result for `CN1CCOC(CNC(=O)CCCOc2cccc(F)c2)C1` (stereo not drawn) reads -5.2%; that for `Cc1ccc2cccc(C(=O)NCC3CCN(C(C)C)C3)c2n1` (stereo not drawn), 50.1%; that for `CN1CCC(C(=O)NCCC2CN(c3cnn(C)c(=O)c3)CCO2)CC1` (stereo not drawn), 23.6%. As to `O=S(=O)(NCC1COc2ccccc2C1)N1CCCCC1` (stereo not drawn), the INHIBITION is reported as -7.71%.

Turning to `CCOCC1CN(C(=O)COc2ccccc2)Cc2cn(C)nc21` (stereo not drawn), the INHIBITION worked out at 5.96%.

In the case of `c1cncc(-c2ccc3c(c2)C2(CCNCC2)CC3)c1`, the INHIBITION came out at 27.5%. For `Cc1ncc(CNC(=O)CCc2c(C)noc2C)c(C2CCCN2C)n1` (stereo not drawn), the INHIBITION is 4.08%. As for `CC(C)OCCCN(Cc1cnn(C)c1)Cc1ccccn1`, the INHIBITION is reported as -51.3%. For the compound `COc1cc(CCC(=O)N2CCC(c3cc4ncccc4[nH]3)CC2)on1`, the INHIBITION is recorded as -26.4%. `c1cc(CNCc2ccnc(N3CCOCC3)c2)c2c(c1)OCCCO2`: the INHIBITION was 26.4%. As for `N#Cc1nccnc1N1CCC(OCCCc2ccccc2)C1` (stereo not drawn), the INHIBITION is recorded as 72.3%. In the case of `COCCN1CCN(C(C)C(=O)Nc2ccnn2C(C)C)CC1` (stereo not drawn), the INHIBITION stood at 11.8%. Turning to `CCN(C(=O)c1nc2c(s1)CCCN2C)C(C)C`, the INHIBITION stood at 23.6%.

For `CCn1cc(NS(=O)(=O)c2ccc(Br)s2)c(C(=O)NCC(C)C)n1`, the INHIBITION came out at -0.217%. With `Cc1cccc(N2CCC3(CCCC(=O)N3)CC2)n1`, the INHIBITION came to -77.4%. For `COc1ccccc1CNc1ccc2nncn2n1`, the INHIBITION is given as -33.8%.

Regarding `CCc1nccn1C1CCCN(C(=O)c2ccnc(N(C)C)c2)C1` (stereo not drawn), the INHIBITION is 65.85%.

With `CCc1cccc(OCCCN(C)C(=O)CN2CCNC2=O)c1`, the INHIBITION is 17%. Turning to `Cc1cccc(C(C)(C)NC(=O)CCS(C)(=O)=O)c1`, the INHIBITION is given as 51%. The result for `O=C(O)c1cc(-c2cccs2)nc2c(Br)cnn12` reads 15.9%. For `Cc1cc2cc(C(=O)N[C@@H]3CC[C@@H](N4CCCC4)[C@@H]3O)ccc2o1`, the INHIBITION was 26.3%. In the case of `NC(=O)NCC(=O)N1C[C@@H]2CC[C@H]1CN(C1Cc3ccccc3C1)C2`, the INHIBITION was found to be 21%. Consider `CN1C(=O)CC(c2ccccc2)C12CCN(CC1CCOCC1)CC2` (stereo not drawn), for which the INHIBITION worked out at -7.28%. `Cc1cnc(C)c(N2CCN(Cc3ccc(C)c(C)c3)CC2)n1`: the INHIBITION stood at 75%. For `Cc1nn(C(C)C)c2cn(CC(=O)NC3CCSCC3)nc12`, the INHIBITION amounted to -3.83%. The result for `CCCC1CCCN(C(=O)CCn2cccn2)CC1` (stereo not drawn) reads 30.76%. The result for `CCN(C1CCN(Cc2ncc(C(C)(C)C)o2)CC1)S(C)(=O)=O` reads 50.8%; that for `COCC(Nc1nc(N(C)C)nc2c1CCNCC2)c1ccccn1` (stereo not drawn), 34.9%; that for `Cc1ccc(-n2nnc(C(=O)NCCS(N)(=O)=O)c2C2CC2)cc1`, 58.5%. For the compound `COc1cc(Cl)cc(C(=O)N2CCC3(CC2)CNC(=O)C3)c1`, the INHIBITION worked out at 13.7%.
